# TMEM16A inh: TMEM16A chloride channel inhibitors, primary screen, cell-based, HTS; Anoctamin-1 (Mus musculus), Q8BHY3; HEK293 TMEM16A/YFP iodide influx fluorescence, ionomycin; normalized B-score (activity score, 25-100; higher = stronger inhibition) at 10 µM; hit rate 1.2% among 310,000; AID 588511, 2011;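 active = ratio plate-corrected score three or more library SD toward inhibition, starting fluorescence score within five deviations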;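 also: score derived from kinetic fluorescence span divided by baseline fluorescence per well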
# ANO1 activ: TMEM16A chloride channel activators or potentiators, primary screen, cell-based, HTS. HEK293 TMEM16A/YFP-H148Q/I152L, iodide quench fluorescence; stronger effect = lower value. B-score at 10 µM. hit rate 0.3% among 340,000. AID 623877, 2012;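 active = fluorescence-ratio B-score plate-corrected deviation score at least 3 library SD below zero, with starting fluorescence score within 5 deviations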;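 also: channel opened by trigger with iodide after compound preincubation; score built on the fluorescence ratio of max minus min over baseline; more negative score means more quench and so TMEM16A activation or potentiation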
# MEKK2 WT-MEK5: modulators of MEK5 binding to wildtype MEKK2, primary screen, biochemical, multiplex bead flow cytometry, Alexa488-MEK5; Mitogen-activated protein kinase kinase kinase 2 (Homo sapiens), Q9Y2U5; Alexa488-MEK5 binding to MEKK2 WT; actives lie on both sides; binding response (% of control), % at 10 µM; hit rate 1.1% among 290,000; in the data active = binding response below about 67% or above about 130%
# MEKK3 PB1 HTS: modulators of MEKK3-MEK5 PB1 binding, primary screen, biochemical, wildtype MEKK3, multiplex bead flow cytometry, Alexa488-MEK5; Mitogen-activated protein kinase kinase kinase 3 (Homo sapiens), Q99759; bead-based flow cytometry, Alexa488-MEK5 binding to MEKK3; actives lie on both sides; 0 = blocked by unlabeled MEK5, 100 = vehicle; binding response (% of control), % at 10 µM; hit rate 1.4% among 290,000; AID 1529, 2009;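 active = binding response more than 3 SD above or below the average of its plate-row segment, actives on both sides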;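 also: Alexa488 bead fluorescence after subtracting the streptavidin-only scavenger bead signal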
# MEKK2 mut-MEK5: MEK5 binding signal on mutant MEKK2 PB1, primary screen, biochemical, multiplex bead flow cytometry, Alexa488-MEK5. Alexa488-MEK5 binding to MEKK2 mutant. percent response, % at 10 µM. hit rate 0.35% among 290,000; in the data active = percent response above about 24%, passing the limit was not always enough
# NTR1 agonist: agonists of human NTR1, primary screen, imaging, U2OS cells, beta-arrestin-GFP, high content. Neurotensin receptor type 1 (Homo sapiens), P30989. hit rate 0.17% among 330,000. activation, % at 20 µM. NTR1-U2OS beta-arrestin-GFP spot imaging, agonist mode;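 active = activation at or above 40% of the spot to cytoplasm intensity ratio, with at least 20 cells analyzed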;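 also: 0% = DMSO without peptide and 100% = 100 nM NTR1 peptide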
# Target sequence (P30989 whole entry, looked up): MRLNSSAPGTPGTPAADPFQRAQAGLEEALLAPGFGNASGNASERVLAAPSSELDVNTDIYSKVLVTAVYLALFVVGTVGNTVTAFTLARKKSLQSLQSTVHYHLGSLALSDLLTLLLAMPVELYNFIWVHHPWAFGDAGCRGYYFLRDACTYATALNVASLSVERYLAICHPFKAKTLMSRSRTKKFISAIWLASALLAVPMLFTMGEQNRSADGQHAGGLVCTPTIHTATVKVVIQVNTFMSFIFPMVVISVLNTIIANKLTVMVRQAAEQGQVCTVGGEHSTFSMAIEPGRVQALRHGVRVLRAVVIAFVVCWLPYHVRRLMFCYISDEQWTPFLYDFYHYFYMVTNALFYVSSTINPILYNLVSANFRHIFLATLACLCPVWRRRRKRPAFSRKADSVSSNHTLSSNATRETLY
# TMEM16A reconf: TMEM16A chloride channel inhibitors, confirmation, cell-based, re-confirmation | hit rate 39% among 2,300 | inhibition, % at 10 µM | shares compounds with TMEM16A inh | HEK293 TMEM16A/YFP-H148Q, iodide quench fluorescence; ionomycin added to raise cell calcium;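 active = mean duplicate percent inhibition, scaled so buffer wells are 0 and the reference blocker 100, over three buffer SD above buffer mean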
# HEK293 Ca mobil: calcium mobilization in TMEM16A/YFP HEK293 cells, confirmation, counter-screen for TMEM16A inhibitor project. shares compounds with TMEM16A inh. Fluo4 calcium mobilization. calcium response (% of ionomycin), % at 10 µM. hit rate 2% among 2,300. AID 652231, 2013;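 active = duplicate-averaged calcium signal over 20% of the ionomycin maximum, relative to buffer baseline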;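 also: each well's signal is peak minus trough fluorescence divided by its pre-addition baseline; 0% = buffer wells and 100% = ionomycin wells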
# Parental YFP cnt: iodide YFP quench changes in parental YFP-HEK293, counter-screen for TMEM16A inhibitor project, cell-based; shares compounds with TMEM16A inh; ionomycin; YFP ratio F(max-min)/F0 at 10 µM; 2,300 tested, under 10 active;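 active = yellow fluorescent protein signal ratio exceeding the buffer control mean by over 5 SD of those controls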;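 also: ratio is mean of duplicate wells from kinetic YFP trace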
# ClC-1 inh: ClC-1 chloride channel inhibition, selectivity assay for TMEM16A inhibitor project, cell-based, voltage-dependent ClC-1; shares compounds with TMEM16A inh; CHO ClC-1-YFP, iodide influx fluorescence quench; iodide control reads 0, buffer control 100; ratio percent, % at 10 µM; 2,300 tested, under 10 active;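 active = duplicate-mean ratio percent above the mean of iodide-only control wells, which defines zero, plus 5 of their SD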;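 also: higher percent means stronger block of ClC-1 iodide influx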
# An asterisk follows results filed as active; i = inactive; x = no result given. In the library only some 3.4% were active in any assay of this set; here they are far more common.
SMILES,TMEM16A inh,ANO1 activ,MEKK2 WT-MEK5,MEKK3 PB1 HTS,MEKK2 mut-MEK5,NTR1 agonist,TMEM16A reconf,HEK293 Ca mobil,Parental YFP cnt,ClC-1 inh
CN(C)S(=O)(=O)c1cccc(NC(=O)CSc2ncnc3ccccc23)c1,25*,i,84,80,-18,0,i,i,-0.95,-10
CC(C)(C)c1csc(SCC(=O)Nc2ccc(Cl)cn2)n1,100*,i,102,107,3,0,i,i,-1.2,-5
O=S(=O)(Nc1cc(Sc2cccc3cccnc23)c(O)c2ccccc12)c1ccccc1,x,x,86,93,-2,x,x,x,x,x
C=C(C)COc1ccc2c3c(c(=O)oc2c1OCC(=C)C)CCC3,100*,i,98,103,4,4,17%*,i,-1,-2
COc1cccc(NC(=O)C(=O)NCCC2CCCCN2S(=O)(=O)c2ccccc2)c1 (stereo unspecified),i,i,x,x,x,1,x,x,x,x
Cn1c(SCC(=O)Nc2ccc3c(c2)OCCO3)nnc1-c1ccco1,100*,i,102,100,-5,1,i,i,-1,-22
O=S(=O)(c1ccc(C2CCCCC2)cc1)N1CCCC1,25*,i,98,98,-2,4,i,i,-0.83,0
CCOc1ccc(S(=O)(=O)NCCC(=O)NC2CCC(C)CC2)cc1 (stereo unspecified),x,i,x,x,x,4,x,x,x,x
CC(CC(C)C(=O)N1CCOCCN(C(=O)C(C)CC(C)C(=O)O)CCOCC1)C(=O)O (stereo unspecified),i,i,80,78,-10,4,x,x,x,x
O=c1cc(N2CCN(c3ccc(F)cc3)CC2)[nH]c(=O)n1Cc1ccc(F)cc1,i,i,96,94,-1,1,x,x,x,x
CN(C)c1ccc2c(O)cc(=O)n(C)c2c1,100*,i,111,106,7,0,i,i,-1.1,-6
COc1ccc(-c2nc(CN(Cc3cnn(C)c3)C(C)C)c(C)o2)c(OC)c1,i,i,98,100,-5,2,x,x,x,x
COc1ccc(S(=O)(=O)N2CCCC(C(F)(F)F)C2)cc1 (stereo unspecified),i,i,103,91,-1,5,x,x,x,x
CCN(CC)c1ccc(C=Nc2cc(C)cc(C)c2)c(O)c1,25*,-5.2*,74,84,-6,2,i,i,-1.1,-3
Cc1ccc(C)c(NC(NC(=O)c2ccccn2)C(Cl)(Cl)Cl)c1 (stereo unspecified),i,i,96,88,-5,2,x,x,x,x
CC(C)Oc1ccc(CNCC2(O)CCOC(C)(C)C2)cc1 (stereo unspecified),i,i,99,101,-3,0,x,x,x,x
C[C@H](NC(=O)c1ccccc1Cl)C(=O)OC(C(=O)Nc1cc(C(F)(F)F)ccc1Cl)c1ccccc1 (stereo partly specified),25*,i,91,94,1,3,i,i,-1.4,-6
Cc1cc(N2CCC(C)CC2)nc(NCc2ccccc2)n1,100*,i,101,107,-3,12,i,i,-1.3,-20
CC(C)(C)c1ccc(C(CC(=O)O)NC(=O)C23CC4CC(CC(C4)C2)C3)cc1 (stereo unspecified),i,i,97,100,-8,1,x,x,x,x
S=C(NCCc1ccc(Cl)cc1)Nc1ccc(Cl)cc1Cl,25*,i,106,96,7,7,i,i,-0.97,-12
O=C1N(Cc2ccc(F)cc2Cl)c2ccccc2C12OCCCO2,i,i,109,112,5,3,x,x,x,x
CCC(C(=O)Nc1ccncc1)c1ccccc1 (stereo unspecified),i,i,101,101,0,0,x,x,x,x
COc1ccc2[nH]c(C)c(CCNC(=S)Nc3ccc(F)cc3)c2c1,i,i,101,108,-5,0,x,x,x,x
COc1ccccc1CC(=O)N1CCC(n2nccc2NC(=O)C2CCOC2)CC1 (stereo unspecified),i,i,109,104,7,1,x,x,x,x
CC1(C)CC2(CC(C)(C(=O)CSc3nc4ccccc4s3)OC2=O)C(=O)O1 (stereo unspecified),i,i,103,106,4,2,x,x,x,x
SMILES,TMEM16A inh,ANO1 activ,MEKK2 WT-MEK5,MEKK3 PB1 HTS,MEKK2 mut-MEK5,NTR1 agonist,TMEM16A reconf,HEK293 Ca mobil,Parental YFP cnt,ClC-1 inh
COCC1CCN(C(=O)c2cc(COc3cccc4cnccc34)on2)CC1,i,i,108,103,3,0,x,x,x,x
COc1ccccc1N1CCN(C(c2ccc(Cl)cc2)c2nnnn2C(C)(C)C)CC1 (stereo unspecified),100*,i,98,100,3,1,i,i,-1.2,-22
CCCOC(=O)c1ccc(NS(=O)(=O)c2cccs2)cc1,25*,i,97,98,0,-1,i,i,-0.95,2
COc1cccc(-c2c(C#N)c(N)nc3c2c(C)nn3-c2ccccc2)c1O,100*,i,104,111,1,10,45%*,i,-0.9,-10
Cc1nnc2c3ccccc3c(-c3ccc(O)cc3)nn12,25*,i,x,x,x,-1,i,i,-1.2,-6
COC(=O)C(CC(C)C)NC(=O)C(Cc1ccccc1)NC(=O)C1CCCN1C(=O)OC(C)(C)C (stereo unspecified),i,i,101,101,1,13,x,x,x,x

# Bioassay records as filed in PubChem.
